Cruzain Triton: qHTS Assay for Promiscuous and Specific Inhibitors of Cruzain (with detergent); purified cruzain, Z-FR-AMC fluorescence, 0.01% Triton; actives 0.43% (n = 200,000); Cruzipain (Trypanosoma cruzi), P25779; Potency, µM, hits mostly inhibitors; also: nearly all actives have a fitted effect of over 40% in size
Target sequence (P25779 123-467 limits assumed): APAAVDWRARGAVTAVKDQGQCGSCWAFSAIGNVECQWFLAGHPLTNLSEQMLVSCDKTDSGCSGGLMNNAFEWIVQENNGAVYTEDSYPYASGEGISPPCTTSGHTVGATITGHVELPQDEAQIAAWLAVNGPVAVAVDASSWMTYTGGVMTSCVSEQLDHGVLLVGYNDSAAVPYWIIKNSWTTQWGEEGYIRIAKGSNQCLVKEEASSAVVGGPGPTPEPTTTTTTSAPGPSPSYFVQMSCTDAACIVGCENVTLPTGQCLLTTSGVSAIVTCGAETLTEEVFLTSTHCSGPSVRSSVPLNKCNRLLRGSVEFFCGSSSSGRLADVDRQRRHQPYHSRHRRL
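Read-out: AMC fluorescence (360 nm excitation, 450 nm emission), four reads over 2 min, first-to-third difference used. Conditions: cruzain 1.5 nM, Z-FR-AMC 2 uM, pH 5.5 acetate, 5 mM DTT, 0.01% Triton X-100.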
Cruzain noTriton: qHTS Assay for Promiscuous and Specific Inhibitors of Cruzain (without detergent); Potency, µM, actives largely listed as inhibitors; purified cruzain, Z-FR-AMC fluorescence, no detergent; AID 1476, 2009; actives 2.3% (n = 200,000); also: nearly all actives have a fitted effect of over 40% in size
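Purified cruzain at 1.5 nM, pre-incubated 15 min with compound at room temperature in 100 mM sodium acetate pH 5.5, 5 mM DTT, 0.00005% Triton X-100. Reaction started with 2 uM Z-FR-AMC; AMC fluorescence increase over 60 s gives rate.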
Hits are given with their value; n = inactive; u = inconclusive. Compounds with a hit are over-represented: about 2.4% of the library has one in this group of screens. Calls follow the shape of the dose curve; as a rule, active = well fitted curve in the direction sought with a large enough effect; inconclusive = small, poorly fitted or top-dose-only effect, or another doubt; inactive = no such curve, though single readings can be large; an effect the other way counts as inactive or inconclusive.

SMILES	Cruzain Triton	Cruzain noTriton
COc1ccc(Nc2nc(-c3sc(NC(C)=O)nc3C)cs2)cc1	n	n
CC(=O)N1CCCc2cc(S(=O)(=O)N(C)CC(=O)Nc3cccc(Cl)c3C)ccc21	n	n
O=S(=O)(Nc1nc2ccccc2nc1Nc1ccc(N2CCOCC2)cc1)c1cc(Cl)ccc1Cl	n	20µM
CCCCCn1c(N2CCN(c3cccc(Cl)c3)CC2)nc2c1c(=O)[nH]c(=O)n2C	n	u
CC1CCC(C(=O)NC(C(=O)OCC(=O)c2ccc(Br)cc2)C(C)C)CC1 (configuration not stated)	14.1µM	n
O=C(NCCc1cccs1)c1ccc(Cn2c(SCc3cccc(F)c3)nc3cccnc32)cc1	n	n
COc1ccc2c(c1)C1=NN(/C(C)=C\C(C)=O)C(c3ccccc3)C1CC2 (configuration not stated)	n	25.1µM
CC(C)CCNC(=O)c1ccc2c(c1)N(Cc1cccc(Cl)c1)C(=O)c1ccccc1S2	n	u
CCOCCCn1c(=N)c(C(=O)NCC2CCCO2)cc2c(=O)n3cc(C)ccc3nc21 (configuration not stated)	n	u
COc1cccc(CNC(=O)CNS(=O)(=O)c2ccc3nc(C)sc3c2)c1	n	n
CCOC(=O)c1cnc(N2CCN(c3cccc(C)c3C)CC2)c2ccccc12	n	n
Cc1ccc(Cn2ccn(Cc3ccccc3C)c(=O)c2=O)cc1	n	n
Cc1ccc2nc(-c3cccc(NC(=O)c4cccc5c(Cl)cccc45)c3)oc2c1	n	n
COc1cc(/C=C/c2nc(C#N)c(NCCc3ccccc3)o2)cc(OC)c1OC	n	u
CCOc1ccc(OCC(=O)NCCc2nc3ccccc3[nH]2)cc1	5.01µM	0.794µM
CCN1/C(=C2\OC(=S)N(C)C2=O)Sc2ccccc21	n	n
CN1/C(=C\C=N\NC(=O)c2ccc(O)cc2)C(C)(C)c2ccccc21	u	20µM
CCCCC(CC)CNCC(CC)CCCC (configuration not stated)	n	n
COc1ccc(C(=O)NC(=S)Nc2ccccc2N2CCOCC2)cc1Br	n	u
Cc1ccccc1OCC(=O)Nc1nnc(S(=O)(=O)N2CCCCCC2)s1	n	n
COCCn1c(C)cc(O)c(C(c2ccccc2F)N2CCN(c3ccccc3)CC2)c1=O (configuration not stated)	n	u
CCOC(=O)c1cnn(-c2ccc(C(=O)Nc3ccc(C(C)=O)cc3)cc2)c1N	n	u
COc1ccc(CCNc2nc3ccccc3n3nnnc23)cc1OC	n	n
CCOC(=O)c1ccc(-c2c(C)cc3oc(=O)cc(-c4ccccc4)c3c2C)cc1	n	4.47µM
CC(C)(C)C(=O)NC(=S)Nc1cc(C(F)(F)F)ccc1N1CCOCC1	n	n
SMILES	Cruzain Triton	Cruzain noTriton
O=C(COC(=O)CNC(=O)c1ccccc1)Nc1ccc(Cl)cc1C(F)(F)F	16µM	13µM
O=C(Nc1ccc(S(=O)(=O)N2CCCCC2c2cccnc2)cc1)c1ccc(Br)cc1 (configuration not stated)	n	n
COc1ccc(-c2ccc3c(N)c(C(=O)NCc4ccc(C)cc4)sc3n2)cc1	12.6µM	15.8µM
O=C(O)c1c[nH]c2cc(OCc3ccccc3)ccc2c1=O	n	n
CN1c2ccccc2C(C)(C)C12C=Nc1c(cc(N3CCOCC3)c3ccccc13)O2 (configuration not stated)	n	25µM
Cc1cccc(N=Nc2c(N)n[nH]c2-c2ccc(Cl)cc2)c1	n	25.1µM
CCOc1ccc(-n2c(CCC(=O)O)ccc2-c2ccc(Br)cc2)cc1	n	n
Cc1ccc(C)c(N(C)C(=O)CCNC(=O)Cn2cnc3ccccc3c2=O)c1	n	n
CCOc1ccc2nc(SCC(=O)N3c4ccccc4Sc4ccccc43)c(C#N)cc2c1	n	4µM
O=C(Nc1ncc(Cc2ccccc2Cl)s1)c1ccc([N+](=O)[O-])cc1	n	u
Fc1ccc(-c2cc(-c3nc(-c4cccc(Cl)c4)no3)[nH]n2)cc1	n	n
Cc1cccc(C)c1NC(=O)Cn1cnc2c(=O)n(C)c(=O)n(C)c21	n	n
Cc1ccccc1C(=O)Nc1ccc2nc(SCC(=O)N3CCc4ccccc43)sc2c1	n	10µM
O=C(Nc1nc2ccccc2n1CCN1CCCCC1)C1CCCCC1	n	n
O=C(OCC(=O)N1CCc2ccccc21)c1cccc(S(=O)(=O)N2CCCc3ccccc32)c1	n	u
Cc1ccc(C(=O)COC(=O)CNC(=O)C(c2ccccc2)c2ccccc2)cc1[N+](=O)[O-]	n	n
Cc1ccc(CNC(=O)c2nn(C)c3c2CSc2ccc(C)cc2-3)cc1	n	20µM
COc1ccc2[nH]cc(CCNc3nc(-c4ccc(C(=O)N(C)C)cc4)nc4ccccc34)c2c1	n	n
O=C(N/N=C/c1cccc([N+](=O)[O-])c1)c1ccc(COc2ccccc2-c2ccccc2)cc1	n	20µM
CCOc1ccccc1NC(=O)C(OC(=O)c1ccccc1NS(=O)(=O)c1cccs1)c1ccccc1 (configuration not stated)	n	u
CC1=C(C(=O)Nc2ccccc2)C(c2cc(Br)ccc2F)n2ncc(C(=O)Nc3ccccc3)c2N1 (configuration not stated)	n	20µM
CCc1ccc(-n2c(=O)c3cccnc3n2CC(=O)Nc2cc(F)ccc2F)cc1	n	n
S=C(NCc1ccncc1)Nc1cccc(Cl)c1	n	n
COc1ccc(-c2cc(OC(=O)c3ccc(F)cc3)c3c(C)oc(C)c3c(=O)c2)cc1OC	n	n
Cc1c(Cc2ccccc2)sc(NC(=O)/C=C/c2cccc3ccccc23)c1C(N)=O	n	5.01µM
SMILES	Cruzain Triton	Cruzain noTriton
CCc1ccccc1NC(=O)N1CCN(c2nnc(C)c3c(C)n(-c4ccccc4)nc23)CC1	n	n
COc1ccc(C(=O)COC(=O)c2cccc(NC(=O)c3ccc(OC)c(OC)c3)c2)cc1	n	u
CSc1nc(NC(C)C)nc(NC(C)C)n1	n	n
Cc1ccc2nc(/C(C#N)=C\c3ccc(Oc4ccc(C(F)(F)F)cc4[N+](=O)[O-])cc3)[nH]c2c1	n	7.9µM
Cc1cccc(NC(=O)CN2C(=O)C(c3ccc(F)cc3)=NC23CCCCCC3)c1C	n	n
Cc1ccc(Nc2nc(N)nc(N)c2S(=O)(=O)c2ccccc2)cc1	n	n
O=c1cc(CSc2nnnn2-c2ccccc2)nc2scc(-c3ccccc3)n12	n	25µM
Cc1ccc(N(Cc2cccs2)C(=O)COc2ccccc2[N+](=O)[O-])cc1	n	n
Fc1ccc(COc2ccc(Cl)cc2/C=N/Nc2nc(N3CCCC3)nc(N3CCCC3)n2)cc1	n	5µM
Cc1ccc(C)c(CN2C(=O)C3(c4ccccc42)N(c2ccc(Cl)cc2)C(=O)CS3(=O)=O)c1 (configuration not stated)	n	3.2µM
O=C(N/N=C/c1cccnc1)/C(=C\c1cccs1)NC(=O)c1ccccc1	n	n
O=C(NC(=S)Nc1cc(C(F)(F)F)ccc1N1CCOCC1)c1sc2ccccc2c1Cl	n	20µM
COc1ccc(C(CC(=O)NCc2ccc(Cl)cc2)N2Cc3ccccc3C2=O)cc1OC (configuration not stated)	n	u
COc1ccc(-c2noc(CC(=O)Nc3cc(OC)ccc3OC)n2)cc1	n	3.98µM
Cc1ccc(/C=C2\SC(N3CCN(C(c4ccccc4)c4ccccc4)CC3)=NC2=O)o1	n	7.9µM
Cc1cccc(NCCC(=O)c2ccc(Br)cc2)c1	n	n
Cc1ccc(Cl)cc1N1CCN(C(=O)c2ccc(NC(=O)c3nsc4ccccc34)cc2)CC1	n	7.94µM
O=C(/C=C/c1ccccc1)NC(NC(=S)Nc1cccc(Cl)c1)C(Cl)(Cl)Cl (configuration not stated)	n	u
